Screens: PubChem, Buhrlage Lab, Dana-Farber Cancer Institute and Novartis Institutes for BioMedical Research (Cambridge, Mass)
In the library only some 11% were active in any assay of this set; here they are far more common.
USP17 inh: blocks human USP17 ubiquitin-rhodamine cleavage. A8MUK1. purified USP17, Ub-rhodamine cleavage fluorescence, 3 h. inhibition, % at 50 µM. 6.5% of 47,000 active. AID 1645855
USP30 inh: blocks human USP30 ubiquitin-rhodamine cleavage; 5.3% of 47,000 active; inhibition, % at 25 µM; Q70CQ3; purified USP30, Ub-rhodamine cleavage fluorescence
Target sequence (Q70CQ3 whole entry, looked up): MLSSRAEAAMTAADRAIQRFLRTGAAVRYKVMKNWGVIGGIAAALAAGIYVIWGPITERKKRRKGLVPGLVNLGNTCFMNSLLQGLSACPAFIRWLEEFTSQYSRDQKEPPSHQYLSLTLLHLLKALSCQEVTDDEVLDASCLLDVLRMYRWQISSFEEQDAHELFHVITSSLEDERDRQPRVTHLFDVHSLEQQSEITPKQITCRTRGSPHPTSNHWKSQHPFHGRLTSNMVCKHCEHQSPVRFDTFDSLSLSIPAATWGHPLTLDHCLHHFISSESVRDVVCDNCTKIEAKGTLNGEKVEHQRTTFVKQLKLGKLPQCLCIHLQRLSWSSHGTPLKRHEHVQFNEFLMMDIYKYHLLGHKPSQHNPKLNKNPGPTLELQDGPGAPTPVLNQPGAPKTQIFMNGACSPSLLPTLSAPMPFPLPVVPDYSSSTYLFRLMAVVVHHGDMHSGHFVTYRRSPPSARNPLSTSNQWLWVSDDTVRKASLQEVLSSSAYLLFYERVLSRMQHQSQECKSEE
USP28 inh: inhibitors of human USP28 deubiquitinase; inhibition, % at 25 µM; Q96RU2; purified USP28, Ub-rhodamine cleavage fluorescence, 30 min; AID 1645857; 3% of 47,000 active
An asterisk follows results filed as active. Rule as the data show it: active = inhibition above about 30%; inactive = the rest.

CSc1nnc(NC(=O)Cc2coc3ccc(C)cc23)s1 was read as USP17 inh 0.4, USP30 inh -10.8 and USP28 inh -0.3.
Nc1ncc(CN2CCC3(CC2)Nc2ccccc2C2=NCCN23)cn1 was read as USP17 inh -1.3, USP30 inh -6.8 and USP28 inh -4.6.
CCOC(=O)c1ccc(NC(=O)Cn2cnc3c(nc4n3CCCCC4)c2=O)cc1 was read as USP17 inh 11.5, USP30 inh 48.7* and USP28 inh 14.0.
For O=C(CCc1ccccc1)N(CC1CCCO1)c1nc2ccccc2s1 (configuration not stated) the results were USP17 inh 21.0, USP30 inh 55.8* and USP28 inh 21.9.
Cc1nnc2cc(N3CCN(Cc4ccc(OC(C)C)cc4)CC3)cnn12 was read as USP17 inh 2.6, USP30 inh 1.3 and USP28 inh -8.1.
For Cc1ccn(-c2ccc(NC(=O)c3ccccc3Sc3ccccc3C#N)cc2)n1 the results were USP17 inh 50.5*, USP30 inh 34.9* and USP28 inh 38.3*.
Screening Cc1cc(OCC(=O)NC2CCCCCC2)c(C(C)C)cc1Cl returned USP17 inh 11.3, USP30 inh 24.8 and USP28 inh 9.4.
COc1ccc(C(=O)NCCn2ccc3ccccc32)cc1 was read as USP17 inh -23.6, USP30 inh -58.3 and USP28 inh -15.1.
For CCn1c(=O)n(CC(=O)c2ccccc2)c2c(C(N)=O)nc(-c3ccc(C)o3)nc21 the results were USP17 inh 34.1*, USP30 inh -18.1 and USP28 inh -8.2.
Screening Cc1ccc(Cl)cc1NC(=O)CCCC(=O)c1ccccc1 returned USP17 inh -0.7, USP30 inh 17.7 and USP28 inh -4.4.
Screening COc1ccc(-n2cc(C(=O)NCCc3ccc(F)cc3)nn2)cc1 returned USP17 inh 17.0, USP30 inh 29.4 and USP28 inh 6.9.
Cc1ccccc1C(=O)N1CCCC(c2nnc3ccccn23)C1 (configuration not stated) was read as USP17 inh 0.5, USP30 inh 0.2 and USP28 inh -1.2.
NS(=O)(=O)c1cc(C(=O)OCC(=O)Nc2ccc(N3CCOCC3)cc2)ccc1Cl was read as USP17 inh 33.7*, USP30 inh 13.6 and USP28 inh -1.4.
COc1ccc(CCn2c(-c3ccccc3)nc3c(c(=O)c4ccccc4n3C)c2=O)cc1 was read as USP17 inh -60.8, USP30 inh -50.0 and USP28 inh -16.3.
`CCOc1ccc(NC(=O)COc2cccc(-n3cnnn3)c2)cc1` gave USP17 inh 7.9, USP30 inh 34.4* and USP28 inh 55.0*.
For COc1ccc(Cl)cc1C(=O)NC1CCSc2ccccc21 (configuration not stated) the results were USP17 inh 8.5, USP30 inh 9.1 and USP28 inh 10.1.
Cc1sc2nc(C)n(C3CCN(CC(=O)NCC4CC4)CC3)c(=O)c2c1C was read as USP17 inh -3.7, USP30 inh -1.4 and USP28 inh -12.9.
Screening CCOC(=O)N1CCN(C(=O)c2ccc(Cn3c(=O)[nH]c4cc(OC)c(OC)cc4c3=O)cc2)CC1 returned USP17 inh -11.9, USP30 inh -15.9 and USP28 inh -14.3.
COc1cc(NS(=O)(=O)c2ccc(NC(=O)COc3ccc(C)cc3Br)cc2)nc(OC)n1 was read as USP17 inh 25.5, USP30 inh 45.3* and USP28 inh -5.4.
For Cc1ccc(CNC(=O)c2ccc(N3C(=O)C(C)CS3(=O)=O)cc2)cc1 (configuration not stated) the results were USP17 inh 8.6, USP30 inh 7.1 and USP28 inh 5.4.
COc1ccc(NS(=O)(=O)c2cc(-c3cnc(C4CC4)o3)ccc2C)cc1OC was read as USP17 inh -6.0, USP30 inh -22.5 and USP28 inh -7.5.
For O=C(COC(=O)c1ccc(F)c(S(=O)(=O)N2CCOCC2)c1)NC1CCCCC1 the results were USP17 inh 8.9, USP30 inh -0.2 and USP28 inh 7.8.
Screening O=C(O)CCC(=O)Nc1cccc(-c2nnc(-c3ccccc3)o2)c1 returned USP17 inh 19.4, USP30 inh 33.0* and USP28 inh 8.4.
For COc1ccc(-c2nc3cnccc3o2)cc1NC(=O)c1cccc(F)c1 the results were USP17 inh 49.3*, USP30 inh -28.0 and USP28 inh -9.4.
`COCC(=O)N(C)c1nnc(C2CCOC2)s1` (configuration not stated) gave USP17 inh -24.9, USP30 inh -7.0 and USP28 inh -15.6.
COc1ccc(NC(=O)COC(=O)c2cccc(S(=O)(=O)N(C)c3cccc(Cl)c3)c2)c(OC)c1 was read as USP17 inh 1.5, USP30 inh 33.0* and USP28 inh 5.4.
For O=C(Nc1ccccc1)C1CCN(c2cnc(N3CCCCC3)nc2)CC1 the results were USP17 inh 21.4, USP30 inh -93.9 and USP28 inh -5.7.
`COc1ccc(CCNC(=O)c2cnn(-c3ccc([N+](=O)[O-])cc3)c2C2CCNCC2)c(OC)c1` gave USP17 inh -14.8, USP30 inh 34.0* and USP28 inh 19.1.
`COc1ccc(C(C(=O)NC2CCCC2)N(Cc2ccccc2Cl)C(=O)c2ccco2)cc1` (configuration not stated) gave USP17 inh 11.0, USP30 inh 35.2* and USP28 inh 6.0.
Cc1cccc(OCC(=O)Nc2onc3c2CCCC3)c1 was read as USP17 inh 2.2, USP30 inh 12.1 and USP28 inh 19.7.
